High-throughput results: PubChem, National Center for Advancing Translational Sciences (NCATS)
RGS4 inh – blocks human RGS4-accelerated GTP hydrolysis. 0.039% of 390,000 active. AID 504845. P49798. Potency, µM (titrated, usually from 114 µM), for inactives: at the highest dose activity change, negative = inhibition, most hits filed as inhibitors. Transcreener GDP fluorescence polarization, RGS4-accelerated GTP hydrolysis; further: potency means the concentration at half of the fitted maximal effect; on the % scale 0 is the no-effect control and ±100 the full control effect; nearly all actives have a fitted effect of over 75% in size
Target sequence (P49798 whole entry, looked up): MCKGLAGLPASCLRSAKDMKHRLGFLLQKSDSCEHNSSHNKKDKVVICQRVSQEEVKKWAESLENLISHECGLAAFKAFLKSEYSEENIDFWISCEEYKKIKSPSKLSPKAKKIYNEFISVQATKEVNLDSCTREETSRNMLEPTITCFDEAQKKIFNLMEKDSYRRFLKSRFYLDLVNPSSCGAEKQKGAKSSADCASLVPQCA
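MLSMR compounds (23 nl, pin-transferred) preincubated 10 min at room temperature with a 500nM (2x) first reagent, then RGS4 at 900nM (2x) plus Transcreener GDP mix added; fluorescence polarization (620/688 nm) read before and after 90 min at 30 °C.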
LDHA block – inhibitors of human lactate dehydrogenase A; purified LDHA, NADH/diaphorase-resazurin fluorescence; active compounds read low; activity change, % (values are at about 110 or 230 µM); 0.15% of 480,000 active; in the data active means activity change below about -30%; inconclusive means mostly about -25% to -30%;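 further: plate controls were DMSO wells for no effect and wells without enzyme for full effect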
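Remaining NADH was detected by diaphorase (0.133 mg/mL) converting 37 µM resazurin to fluorescent resorufin, read at 0 and 20 minutes. The preceding 5-minute room-temperature reaction used 2 nM LDHA, 0.2 mM sodium pyruvate and 0.06 mM NADH at pH 7.4.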
AT treatment – candidate therapy for ataxia-telangiectasia; F2112 A-T fibroblasts, KAP-1 phosphorylation AlphaLISA; neocarzinostatin DNA damage 30 min before lysis; Potency, µM (highest dose often 57.5 µM), for the others: at the top dose activation, hits mostly activators; 0.19% of 320,000 active; AID 485349; further: potency means the concentration at half of the fitted maximal effect; % of control where 0% means no effect; nearly all actives have a fitted effect of over 45% in size
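ATM-like activity read as KAP-1 phosphorylation via AlphaLISA donor/acceptor antibody pairs after lysis and 6 hr at 25C. Cells were ATM-null patient fibroblasts (F2112, hTERT), dosed 60 min, then exposed to the DSB inducer NCS for 30 min.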
Apoferritin bind – binds horse apoferritin like a general anesthetic; 0.074% of 350,000 active; Potency, µM (top dose mostly 77.5 µM), for the others: top-dose activity change, negative = displacement, most hits filed as inhibitors; apoferritin/1-aminoanthracene competitive binding, fluorescence; P02791; further: potency means the concentration at half of the fitted maximal effect; on the % scale 0 is the no-effect control and ±100 the full control effect; nearly all actives have a fitted effect of over 20% in size
Target sequence (P02791 2-175 limits assumed): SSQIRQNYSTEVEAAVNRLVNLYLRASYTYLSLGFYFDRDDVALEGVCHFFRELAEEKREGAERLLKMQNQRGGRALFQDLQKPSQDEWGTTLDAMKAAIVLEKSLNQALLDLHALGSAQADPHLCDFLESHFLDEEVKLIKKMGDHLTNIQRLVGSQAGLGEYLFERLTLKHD
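Apoferritin-based anesthetic binding model; compound displacement of fluorescent 1-AMA measured as endpoint fluorescence after 10 minutes at room temperature, scaled to free-ligand and complex controls.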
An asterisk follows results filed as active; ! = not confirmed by another sample; [ ] = remark or other dose. Only some compounds are listed: those with a hit (about 0.35% of all), similar ones and a draw of the others. Unless noted, the call rests on the fitted dose curve; in most records, active means well fitted curve in the direction sought with a large enough effect; inconclusive means small, poorly fitted or top-dose-only effect, or another doubt; inactive means no such curve, though single readings can be large; an effect the other way counts as inactive or inconclusive.

How did C[n+]1cnc(-c2ccccc2)cc1-c1ccccc1 do in these assays?
RGS4 inh: -14.3%; LDHA block: -48.5*; AT treatment: -2.0%; Apoferritin bind: 0.8%

How did O=C(Nc1ccc(C2=NCCN2)cc1)c1ccc(C(=O)Nc2ccc(C3=NCCN3)cc2)c(Cl)c1 do in these assays?
RGS4 inh: -31.6%; LDHA block: -33.2*; AT treatment: -2.6%; Apoferritin bind: 2.5%

How did O=C(COc1ccc2ccccc2c1)Nc1cnc2ccccc2c1 do in these assays?
LDHA block: -32.6*

What do the screens show for `Cc1cccc(N2CCN(C(=O)Cn3nc(C)n4cccc4c3=O)CC2C)c1` (stereo not drawn)?
RGS4 inh: -0.8%; LDHA block: -2.8; AT treatment: -7.9%; Apoferritin bind: inconclusive

Results for COc1ccc(CCNC(=O)Cc2c(C)c3c(OC)cc(OC)cc3oc2=O)cc1 ?
LDHA block: 6.4

What do the screens show for `C=C1CCN([C@H](C(=O)OCc2ccc(C)cc2)C(C)C)S(=O)(=O)c2ccccc21`?
RGS4 inh: 1.8%; LDHA block: -4.2; AT treatment: 39.8µM*; Apoferritin bind: -4.7%

What do the screens show for `CCCCOc1ccc(NC(=O)C(=O)NCCCn2ccnc2)cc1`?
RGS4 inh: -21.6%; LDHA block: -4.3; AT treatment: -3.1%; Apoferritin bind: inconclusive

Results for CCCCCCCCC(=O)N/N=C/c1ccccn1 ?
RGS4 inh: -13.8%; LDHA block: -3.3; AT treatment: -0.8%; Apoferritin bind: 12.6µM*

How did Cc1cc(C)c(/C=C(\C#N)C(N)=S)c(C)c1 do in these assays?
RGS4 inh: -33.5%; LDHA block: -0.4; AT treatment: 2.9%; Apoferritin bind: -1.1%

Results for CCN1CCN(Cc2cccc(Oc3ccccc3)c2)CC1 ?
RGS4 inh: 31.6%; LDHA block: -31.8*; AT treatment: -0.6%; Apoferritin bind: -22.8%

What do the screens show for `COc1ccc(C(=O)C(CN2CCOCC2)c2ccccc2)cc1` (stereo not drawn)?
RGS4 inh: 13.0%; LDHA block: -6.8; Apoferritin bind: -20.2%

What do the screens show for `CCOc1ccc2[nH]cc(S(=O)(=O)c3ccc(Cl)cc3)c(=O)c2c1`?
RGS4 inh: -4.5%; LDHA block: -44.2*; AT treatment: -0.4%; Apoferritin bind: inconclusive

Results for Cc1cc(C)c2nc(SCC(=O)NC(N)=O)cc(C)c2c1 ?
LDHA block: -34.4*

How did CC1=CCCC(C)(C)C1/C=C/C(C)=N\NC(=S)Nc1cccnc1 (stereo not drawn) do in these assays?
LDHA block: -4.4

How did CN(C)S(=O)(=O)N1CC=C(c2c[nH]c3ccccc23)CC1 do in these assays?
LDHA block: 0.6

What do the screens show for `CCOC(=O)c1c(-c2ccccc2)oc2ccc(OCC(O)CNCCN(C)C)cc12` (stereo not drawn)?
RGS4 inh: -13.2%; LDHA block: -4.7; AT treatment: 39.8µM*; Apoferritin bind: -2.5%

What do the screens show for `C=CCn1c(COc2ccccc2)nc2ccccc21`?
RGS4 inh: 18.4%; LDHA block: -0.9; AT treatment: 3.3%; Apoferritin bind: 70.8µM*

Results for COc1cccc(CN2CCN(Cc3cc(OC)c(O)c(OC)c3)CC2)c1 ?
LDHA block: 11.1

How did Cc1cc([N+](=O)[O-])ccc1N do in these assays?
RGS4 inh: -26.3%; LDHA block: 0.3; AT treatment: -7.8%

Results for Fc1cccc(C=Nc2cccc3c(N=Cc4cccc(F)c4)cccc23)c1 ?
LDHA block: 16.6

Results for O=[N+]([O-])c1ccc(/C=C/C2=NN(c3ccccc3)C(c3ccco3)C2)o1 (stereo not drawn) ?
RGS4 inh: -16.1%; LDHA block: 0.9; AT treatment: -9.3%; Apoferritin bind: -13.7%

How did CCc1ccc(CNC(=O)CN2C(=O)c3cccnc3Oc3ccc(Cl)cc32)cc1 do in these assays?
RGS4 inh: 1.5%; LDHA block: -32.5*; Apoferritin bind: inconclusive

Results for Cc1ccc(C2CC(c3ccccc3)=NN2c2ccccc2)o1 (stereo not drawn) ?
RGS4 inh: -44.9%; LDHA block: 0.1; AT treatment: 20µM*; Apoferritin bind: 398.4%

Results for CN(C)CCCNCC(=O)c1c(-c2ccccc2)n(C)c2ccccc12 ?
RGS4 inh: -52.7%; LDHA block: -36.6*; AT treatment: inconclusive; Apoferritin bind: -2.9%

Results for O=C(c1cccs1)N1CCC(C(=O)N2CCN(Cc3ccc4c(c3)OCO4)CC2)CC1 ?
RGS4 inh: 7.4%; LDHA block: 0.7; AT treatment: 1.0%; Apoferritin bind: -8.2%

Results for CCOc1ccc2c(c1)cc(C(=O)Nc1ccc(OC)cc1)n2C ?
LDHA block: 12.9

Results for CCN1CCN(CC(=O)N/N=C/c2cc(Br)cs2)CC1 ?
RGS4 inh: 6.5%; LDHA block: -30.2*; AT treatment: -7.2%; Apoferritin bind: 4.5%

What do the screens show for `O=C(Nc1ccc(Cl)cc1)c1csc(-c2ccccc2)n1`?
RGS4 inh: 11.9%; LDHA block: -5.3; AT treatment: 17.8µM*; Apoferritin bind: -10.9%

Results for CCn1cc(CNC(=O)c2cc(COc3ccc(F)cc3Cl)on2)cn1 ?
RGS4 inh: 8.8%; LDHA block: 0.3; AT treatment: 8.5%; Apoferritin bind: -4.2%

What do the screens show for `COc1cc(CCc2ccccc2)c(C(=O)O)c(O)c1CC=C(C)C`?
RGS4 inh: 23.0%; LDHA block: 2.7

Results for COc1cc(N)c(Cl)cc1C(=O)CCC1CCN(CCNS(C)(=O)=O)CC1 ?
RGS4 inh: 37.7µM*!; Apoferritin bind: 0.8%

How did CCN(CC)c1ccc(/C=N/NC(N)=S)cc1 do in these assays?
LDHA block: -2.1

Results for C=CCNCCCOc1ccc(C(C)(C)c2ccccc2)cc1 ?
RGS4 inh: -9.8%; LDHA block: inconclusive; AT treatment: -6.9%; Apoferritin bind: inconclusive

What do the screens show for `Cc1nn(-c2ccc(Cl)c(Cl)c2Cl)c(=O)c2ccccc12`?
RGS4 inh: -38.7%; LDHA block: -4.2; AT treatment: 0.3%; Apoferritin bind: 17.8µM*

What do the screens show for `O=C(O)c1ccc(-c2ccc(Cc3ccc(-c4ccc(C(=O)O)cc4)o3)o2)cc1`?
LDHA block: 4.8

How did Cc1nn(Cc2ccccc2)c(C)c1/C=N/NC(=O)c1ccccc1O do in these assays?
RGS4 inh: 27.1%[11.4 µM]; LDHA block: -1.2; AT treatment: 31.6µM*; Apoferritin bind: -3.8%

Results for Cn1c(=O)c2[nH]c(-c3ccccc3Cl)nc2n(C)c1=O ?
LDHA block: 17.6

Results for O=[N+]([O-])c1ccc2c(c1)S(=O)(=O)C=C2 ?
RGS4 inh: 21.2µM*; Apoferritin bind: -5.9%

What do the screens show for `COc1ccc(/C=C/c2c(-c3ccc(OC)cc3)oc(=O)c3cc(OC)c(OC)cc23)cc1`?
RGS4 inh: -30.1%; LDHA block: -0.9; AT treatment: 10.6%

Results for CNC(=O)CCS(=O)(=O)Cc1coc(-c2ccc(F)cc2)n1 ?
LDHA block: 0.3

Results for CCn1nc(C)c(CNC(=O)c2cc(COc3ccc(F)cc3Cl)on2)c1C ?
RGS4 inh: 19.2%; LDHA block: -2.6; AT treatment: 1.58µM*; Apoferritin bind: -6.2%
